Compounds with a hit are over-represented: about 3.9% of the library has one in this group of screens.
Eya2 inh = qHTS Assay for Inhibitors of the Phosphatase Activity of Eya2; Protein phosphatase EYA2 (Homo sapiens), O00167; recombinant Eya2, OMFP fluorescence dephosphorylation (OMFP is methylfluorescein phosphate); Potency, µM (highest dose often 76.9 µM), actives largely listed as inhibitors; 330,000 tested, 0.006% active
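Eya2 (0.2 uM) preincubated 10 min at ambient with compound, then OMFP substrate added at 50 uM; 10 min reaction in 50 mM HEPES pH 7.5, 50 mM NaCl, 5 uM MgCl2, 0.05% BSA, 1 mM DTT. Fluorescence read at Ex 485/Em 525 nm.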
D1 antag = Antagonist of Human D 1 Dopamine Receptor: qHTS; D(1A) dopamine receptor (Homo sapiens), P21728; HEK293 TREx D1 cells, calcium flux, dopamine EC80; hits give low values; activity change, negative = inhibition, % at 10 µM; 360,000 tested, 3.2% active; AID 504652, 2011; in the data active = activity change below about -30%
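Kinetic fluorescence of a calcium dye serves as the read-out. D1-expressing Hek293 Trex cells, induced overnight at 30 C, are exposed to compound for 180 s before an EC80 dopamine addition, then read 180 s further.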
D1 agonist = Allosteric Agonists of the Human D1 Dopamine Receptor: qHTS. HEK293 T-REx D1 cells, calcium flux, agonist mode. activation, % at 2 µM. 360,000 tested, 1% active. AID 504660, 2011; in the data active = activation above about 30%
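Inducible HEK293 T-REx D1 cells, force-coupled to calcium signalling, were plated at 4000 cells/well with tetracycline and held overnight at 30 C. After no-wash calcium dye loading, compound-evoked calcium rise over 180 s flagged agonists.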
USP2a inh = qHTS Assay for Inhibitors of Ubiquitin-specific Protease USP2a Using CHOP2 as the Reporter; 330,000 tested, 0.01% active; Potency, µM (highest dose often 38.3 µM), hits mostly inhibitors; Ubiquitin carboxyl-terminal hydrolase 2 (Homo sapiens), O75604; AID 463254, 2010; USP2 core, Ub-CHOP2 coupled fluorogenic reporter, 485/531
Target sequence (O75604 whole entry, looked up): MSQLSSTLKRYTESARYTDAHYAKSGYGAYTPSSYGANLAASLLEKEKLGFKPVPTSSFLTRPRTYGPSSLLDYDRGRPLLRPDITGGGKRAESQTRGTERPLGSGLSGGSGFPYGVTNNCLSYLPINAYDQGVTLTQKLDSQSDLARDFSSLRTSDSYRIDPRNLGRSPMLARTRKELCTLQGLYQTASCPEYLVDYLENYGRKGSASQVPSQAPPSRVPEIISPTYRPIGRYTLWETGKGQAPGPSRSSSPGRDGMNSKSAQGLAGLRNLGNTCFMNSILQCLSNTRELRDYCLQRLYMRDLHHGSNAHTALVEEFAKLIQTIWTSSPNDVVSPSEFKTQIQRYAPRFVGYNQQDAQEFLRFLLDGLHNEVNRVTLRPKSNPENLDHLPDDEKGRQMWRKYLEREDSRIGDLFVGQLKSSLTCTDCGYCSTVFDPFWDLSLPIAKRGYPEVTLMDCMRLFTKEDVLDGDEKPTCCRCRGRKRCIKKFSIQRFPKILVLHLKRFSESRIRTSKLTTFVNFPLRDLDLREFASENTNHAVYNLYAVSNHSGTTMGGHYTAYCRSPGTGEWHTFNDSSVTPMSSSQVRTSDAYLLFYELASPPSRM
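Deubiquitinase activity read as fluorescence (485/531 nm) after Ub-CHOP2 cleavage activates the enterokinase reporter on its substrate; USP2 core 10nM, Ub-CHOP2 and substrate 25nM each, 30min compound preincubation then 60min RT; data normalized to NEM, curves fitted.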
GALK inh = qHTS Assay for Inhibitors of Human Galactokinase (GALK); 270,000 tested, 0.007% active; Purified GALK, Kinase-Glo residual ATP luminescence; AID 1868, 2009; Potency, µM (highest dose often 57.5 µM), usual class: inhibitors; P51570
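Galactose (100 uM) and ATP (35 uM) were turned over by 5 nM GALK for 1 h at RT. Kinase-Glo Plus then converted the remaining ATP into a luminescent signal.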
D1 PAM = Potentiators of Human D1 Dopamine Receptor: qHTS | HEK293 TREx D1 cells, calcium flux, dopamine EC20 potentiation | 360,000 tested, 0.036% active | D(1A) dopamine receptor (Homo sapiens), P21728 | potentiation, % at 10 µM; in the data active = potentiation above about 30%
Hits are given with their value; n = inactive; u = inconclusive; x = no result shown. Unless noted, calls follow the shape of the dose curve; as a rule, active = well fitted inhibition curve with a large enough effect; inconclusive = small, poorly fitted or top-dose-only effect, or effect the other way; inactive = flat fitted curve, though single readings scatter.

SMILES	Eya2 inh	D1 antag	D1 agonist	USP2a inh	GALK inh	D1 PAM
CCOc1ccc(C(=O)Nc2nnc(SCc3cc(=O)c4cc(C)ccc4[nH]3)s2)cc1	x	n	n	x	x	n
CC(=O)N1CCCc2cc(S(=O)(=O)N3CCCC(C(=O)Nc4cccc(Cl)c4C)C3)ccc21 (stereo not drawn)	x	-44	n	x	x	n
CCOc1ccccc1C1C(C(=O)N2CCCCC2)=C(C)Nc2nc3ccccc3n21 (stereo not drawn)	x	n	n	x	x	n
Cc1ccc(/C=C/c2onc(C)c2S(=O)(=O)N2CCC(C(=O)Nc3ccc(OC(F)(F)F)cc3)CC2)cc1	x	-68	n	x	x	n
O=[N+]([O-])c1ccc(CS(=O)(=O)N2CCN(c3ccccc3)CC2)cc1	n	-30	n	n	n	x
Cc1ccc(NS(=O)(=O)c2ccccc2)c(C)c1	x	n	n	x	x	n
Cn1c(=O)[nH]c(=O)c2c1nc1n2CCN1Cc1ccccc1	n	-61	n	n	n	n
Clc1ccc(CN2CCC(CNc3ncnc4onc(-c5ccc(Cl)cc5)c34)CC2)cc1	x	n	n	x	x	n
CN(C)c1ccc(CNC(=O)C2CCN(S(=O)(=O)c3ccc4[nH]c(=O)ccc4c3)CC2)cc1	x	-40.7	n	x	x	n
COc1cccc(NC(=O)CSC2=Nc3ccccc3C3=NC(CCC(=O)NCCc4ccccc4)C(=O)N23)c1 (stereo not drawn)	x	n	n	x	x	n
Cc1cccc(C)c1Nc1nn2c(=O)c3cc4c(cc3nc2s1)OCO4	x	n	n	x	x	n
Cc1ccccc1OCC(O)CNC1CCC(NCC(O)COc2ccccc2C)CC1 (stereo not drawn)	n	n	n	n	n	n
CCn1c(=O)c2sccc2n2c(CCC(=O)Nc3ccc(F)cc3)nnc12	x	n	n	x	x	n
COc1ccc(CNC(=O)c2cc(=O)c3cc(C)ccc3o2)cc1	n	-36.2	n	n	n	n
Cn1c(=O)c2c(SCC(=O)NCC3CCCO3)nc(-c3cccc(F)c3)nc2n(C)c1=O (stereo not drawn)	x	n	n	x	x	n
Cc1ccccc1OCC(=O)OCC(=O)c1ccc[nH]1	n	-32	n	n	x	n
O=C(NCCS(=O)(=O)NCc1ccccc1Cl)c1ccc2c(c1)OCO2	n	-35	n	n	x	n
CC(C)c1ccc(/C=C/C(=O)Nc2nn[nH]n2)cc1	n	-30.6	n	n	n	n
O=C(NCCc1ccccn1)C1CCN(S(=O)(=O)c2ccc(Cl)cc2)CC1	n	n	n	n	n	n
Cc1[nH]c2ccccc2c1NC(=O)CN1CCN(c2cccc(C(F)(F)F)c2)CC1	x	n	n	x	n	n
COC(=O)c1cc(Cl)cc(Cl)c1OS(=O)(=O)N(C)C	n	-30	n	n	n	n
O=C(c1ccccc1)N1CCN(Cc2ccccc2)CC1	n	-53.5	n	n	n	n
COc1cc(NC(=O)CCc2c(C)nc3c(c(C)nn3-c3ccccc3)c2C)cc(OC)c1OC	x	n	n	x	x	n
N#Cc1sc2nc(-c3ccccc3)cc(-c3ccco3)c2c1N	n	n	n	n	n	n
O=C1Cc2cc(CCN3CCN(c4nsc5ccccc45)CC3)c(Cl)cc2N1	n	-83.8	n	n	n	n
SMILES	Eya2 inh	D1 antag	D1 agonist	USP2a inh	GALK inh	D1 PAM
COc1cccc(NC(=O)c2nnn(Cc3ccc(Br)cc3F)c2N)c1	n	n	38.7	n	n	n
Cc1cccc([S+](=O)([O-])NC2CCN(C#N)CC2)c1	x	-81	n	x	x	n
CSc1ccc(CNc2nc3ccccc3n3cnnc23)cc1	n	n	n	n	n	n
CCOCCCN(C(=O)Nc1ccc(Cl)cc1)C1CCN(C(C)=O)CC1	x	-30.5	n	x	x	n
Cn1cccc1/C=C(/C#N)C(N)=S	n	-49.0	n	n	n	n
COc1ccc(NS(=O)(=O)c2ccc(N3CCCC3)c(NC(=S)Nc3ccc(SC(F)F)cc3)c2)cc1	n	-41.9	n	n	n	n
COc1ccc(NC(=O)Cn2cc(S(=O)(=O)Cc3ccccc3)c3ccccc32)c(OC)c1	n	-32.1	n	n	n	n
COC(=O)c1ccccc1NC(=O)c1nc(S(=O)(=O)Cc2ccccc2)ncc1Cl	n	n	n	n	n	n
COc1ccc(C(=O)N2CCN(Cc3ccccn3)CC2)cc1	n	n	n	n	n	n
COc1ccc(C2CCCN2CC(O)COc2ccccc2C(C)C)cc1 (stereo not drawn)	u	-30	n	n	n	n
CCCCCn1c(=O)c(C(=O)c2ccccc2)nc2ccccc21	n	n	n	n	x	n
CSc1ccc(CCNC(=O)CCCn2nc(C)c3sc4ccccc4c3c2=O)cc1	x	-69.0	n	x	x	n
CCOc1ccc(NC(=O)N2CCC(C(=O)c3ccc(F)cc3)CC2)cc1	n	n	n	n	x	n
COc1cc(O)c(C(CCN2CCN(c3ccccc3)CC2)c2cc(OC)c(OC)c(OC)c2)c(OC)c1 (stereo not drawn)	n	-86.9	n	n	n	n
COc1c(-c2ccc(O)cc2)oc2cc(O)cc(O)c2c1=O	n	n	n	n	n	n
CCOC(=O)C(C)NC(=O)c1cc2c(=O)[nH]c3ccc(C)cc3c2s1 (stereo not drawn)	x	n	n	x	x	n
CCOc1ccc(CNS(=O)(=O)c2ccc3c(c2)CC(C)N3C(C)=O)cc1OC (stereo not drawn)	x	n	n	x	x	n
CNC(=O)c1ccc(OC2CSC2)cc1	x	-49.3	n	x	n	n
